The campaign covered roughly 48,000 compounds. About 13,000 (27%) showed an effect of 50% or more. Some of the results follow.
Tested on: Wolbachia pipientis
Assay: Anti-Wolbachia Cell-Based Screen
Format: functional
Set-up: scale not given: in the data most compounds retested in dose-response had high values
Details: 5 µM

| Structure (SMILES) | Percent Effect |
| --- | --- |
| CCn1ncc(CN2CCc3nc(-c4cccnc4)nc(O)c3C2)c1C | 89.32% |
| N#Cc1ccc(C(=O)N2CCc3c(COCC4CC4)cncc3C2)cc1 | 120.9% |
| CCOC(=O)c1ccc(CNC(=O)c2ccc(C)nc2)o1 | 18.5% |
| Cc1nc(C2CCCN(C(=O)c3cnn(C4CCCCC4)c3)C2)no1 (centres undefined) | 101.3% |
| CCCN1CC[C@@H]2[C@@H](CO[C@H]2CNC(=O)c2nccn2C)C1.O=C(O)C(F)(F)F | -3.77% |
| CCSCCOC(=O)CCCc1ccc2c(c1)CC(=O)N2 | -3.889% |
| O=C(NCCN1CCOCC1)C(OC1CCCC1)c1ccccc1 (centres undefined) | 1.172% |
| CN1CCOC(C(=O)N2CCC3(CCCC3)CC2)C1 (centres undefined) | -33.61% |
| O=C(c1cc(-c2cn[nH]c2)nc2ccc(F)cc12)N1CCSCC1 | 9.042% |
| Cc1nc(CN2CC(=O)N(C)c3ccccc3C2=O)no1 | 7.895% |
| CC(C)c1nsc(NC2CCOC3(CCCC3)C2)n1 (centres undefined) | -5.666% |
| Cc1nnc2ccc(N3CCC4(CCOC4)C3)nn12 (centres undefined) | -16.97% |
| CSCc1noc(CN2CC3(CCCC3)CC2=O)n1 | -12.65% |
| COc1ccc(CN(C(=O)C(C)C)c2cnn(C)c2)c(OC)c1 | -18.73% |
| COc1ncccc1CN1CCC2(CC1)CC(OCC1CC1)CO2.O=C(O)C(F)(F)F (centres undefined) | 103.5% |
| Cn1ccnc1CN1CCN2C[C@H](Oc3cccc(F)c3)C[C@H]2C1.O=C(O)C(F)(F)F.O=C(O)C(F)(F)F | 5.075% |
| CNC(=O)C1CCN(Cc2nc(-c3ccc(SC)cc3)oc2C)C1 (centres undefined) | 1.342% |
| O=C(NCc1ccc(-c2ccn[nH]2)cc1)N1CCC(N2CCCC2)C1 (centres undefined) | 1.692% |
| O=C(c1cnc(-c2cnccn2)s1)N1CCCC(n2cccn2)C1 (centres undefined) | 90.03% |
| CCc1nsc(NC2CC(=O)N(C3CC3)C2)n1 (centres undefined) | 5.167% |
| O=C(Nc1ccc(N2CCCCC2)cn1)C1CCCN1C(=O)C1CC1 (centres undefined) | 5.13% |
| Cc1cn[nH]c1C1CCCCN1C(=O)CCc1ccc(F)cc1 (centres undefined) | 129.4% |

| Structure (SMILES) | Percent Effect |
| --- | --- |
| COc1ccc(-c2cnc(N)nc2C2CCCNC2)cc1.Cl (centres undefined) | 80.9% |
| CCOCc1ccccc1NC(=O)NCC(C)(O)c1cccs1 (centres undefined) | -8.36% |
| Cc1csc2ncc(-c3ccnc(N4CCC[C@H](C(N)=O)C4)n3)c(=O)n12 | 107.6% |
| CN(Cc1nnc(C2CC2)n1C)C1CCN(CCc2cccs2)C1 (centres undefined) | 1.002% |
| COc1cccc(N2CCN(Cc3cc(C)cc(F)c3)CC2=O)c1 | 130.9% |
| O=C(NC[C@H]1OC[C@@H]2CCN(Cc3ccco3)C[C@@H]21)c1ccsc1.O=C(O)C(F)(F)F | 14.6% |
| CN1CCCC1CCn1ccnc1-c1nc(-c2ccccc2)no1 (centres undefined) | -1.363% |
| CCn1cnnc1C1CCN(C(=O)CCCOc2ccccc2)CC1 | 6.265% |
| Cc1cc(C(=O)N2CCCC3(CCCN3Cc3cccnc3)C2)[nH]n1 (centres undefined) | 0.008691% |
| N#CCCN1CCC(=Cc2ccccc2)CC1 | 4.186% |
| COCC(=O)N1CC[C@H]2C[C@H](c3nc(C)no3)O[C@@H]2C1 | 4.349% |
| CN(C)CC(=O)N1CCC2(CC1)CN(c1ncccn1)CCO2.O=C(O)C(F)(F)F | -4.698% |
| O=C(c1ccnc(-n2ccnc2)c1)N1CCCC(n2cccn2)C1 (centres undefined) | 103.2% |
| CS(=O)(=O)C1CCN(S(=O)(=O)Cc2cccc(F)c2)CC1 | -8.016% |
| O=C(Cc1ccsc1)N1CCn2cc(CN3CCCC3)nc2C1 | -4.915% |
| CN(Cc1ccco1)[C@@H]1CN(C(=O)c2ccnnc2)[C@@H]2CCCO[C@H]12.O=C(O)C(F)(F)F | 0.1298% |
| CN1CCN(C(=O)CCc2cccnc2)c2ccc(F)cc21 | -6.701% |
| CCNc1cc2c(nn1)CCN(C(=O)Cc1c(C)noc1C)C2 | -1.817% |
| Cc1cnc(C(=O)N2CCC3(CC2)C(=O)NCCN3CC(C)C)cn1 | 4.389% |
| Cc1cc(NCCc2c(C)n[nH]c2C)nc(-c2cccnc2)n1 | 90.29% |
| Cc1sc2nc(C(F)(F)F)nc(N3CCC(NS(C)(=O)=O)CC3)c2c1C | 11.4% |
| COc1ncccc1CN1CCN(c2noc(C(C)C)n2)CC1 | -8.091% |

| Structure (SMILES) | Percent Effect |
| --- | --- |
| COc1ccc(F)cc1NC(=O)NCC1(C)COC1 | 5.652% |
| O=C1NCC(C(=O)Nc2ncc(Cc3ccc(F)cc3F)s2)N1 (centres undefined) | 122.8% |
| CC(=O)N1C[C@@H](F)[C@@H](OCc2nc3ccccc3o2)C1 | -12.47% |
| OC(COCc1ccc(Cl)cc1)CN1CCC(c2ccn[nH]2)CC1 (centres undefined) | -1.567% |
| O=C(CCc1nc(Cl)n[nH]1)NC1CCCN(CC2CCCCC2)C1 (centres undefined) | -7.697% |
| CNC(=O)c1ccc(CN(C(C)C)C(C)C)o1.Cl | -8.523% |
| COC(=O)C1CCN(c2cncc(-n3nc(C)cc3C)n2)CC1 | -8.177% |
| CCSc1ccc(C(=O)N2CCCC2C(=O)N2CCOCC2)cn1 (centres undefined) | 144.8% |
| CC(=O)c1cccc(OC(C)C(=O)Nc2cnn(CCN(C)C)c2)c1 (centres undefined) | -1.957% |
| CCn1nc(C)c(CN(CCOC)C(=O)c2cnc(C)nc2O)c1C | -5.757% |
| CC[C@@H]1N(CC2CC2)CCC[C@]12CCC(=O)N2CCOC.O=C(O)C(F)(F)F | -7.54% |
| Oc1ccccc1-c1cc(-c2nc(C3CC3)n[nH]2)[nH]n1 | -8.043% |
| O=C(c1cscn1)N1C[C@@H]2C[C@@H](c3nnc(C4CC4)o3)O[C@@H]2C1 | -5.593% |
| CC(=O)N1N=C(COc2ccc(C)cc2)OC1c1ccc(N(C)C)cc1 (centres undefined) | 128.5% |
| Cn1cc(CC2CCN(C(=O)NCCCc3ccc(O)cc3)C2)cn1 (centres undefined) | 109.7% |
| COc1c(CNCc2cccc(C(=O)N(C)C)c2)c(C)nn1C | 120.7% |
| Cc1cccc(C(=O)N2CCCC2c2c(C)n[nH]c2C)c1 (centres undefined) | 0.2093% |
| CCn1cc(CN2CCCN(C(=O)c3ccoc3C)CC2)cn1 | 105.3% |
| Cc1noc(C)c1CNC[C@@]1(COc2cccnc2)C[C@@H](O)[C@@H](O)C1.Cl.Cl | -8.065% |
| Cc1noc(Cl)c1CCC(=O)N1CCc2sccc2C1 | 4.589% |

Source: ChEMBL document CHEMBL3988442, “University of Dundee, Small-Polar-MMV Screening Library” (2021)
